Test results: PubChem BioAssay AID1159580 (chemical genetic matrix, 2015)
The whole screen tested about 5,500 compounds, of which about 2,000 (36%) were called active. Not shown: some 18% with an inconclusive outcome. Rule as the data show it: active = normalized growth mostly below about 0.91 (no sharp cut-off); inconclusive = no clear call, values can overlap the other calls; inactive = mostly above about 0.92. The list shows a part of the results.

Assay: chemical genetic growth profiling, strain panel (AID 1159580);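 also: tested at 20 µM; growth read once vehicle control cultures reached saturation at 30 °C; 1 = growth at the plate median or of vehicle wells; lower values mean less growth of the strain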
Conditions: growth OD

Measured: normalized growth

CC(CCC(=O)O)[C@H]1CCC2C3CC[C@@H]4CCCC[C@]4(C)C3CC[C@@]21C (some centres undefined)
inactive: S. cerevisiae deletion strains, locus YJR043C, strain POL32, hits give low values 1.02 | S. cerevisiae deletion strains, locus YJR066W, strain TOR1, hits give low values 1.06 | S. cerevisiae deletion strains, locus YJR075W, strain HOC1, hits give low values 0.999 | S. cerevisiae deletion strains, locus YKL009W, strain mrt4, hits give low values 0.95 | S. cerevisiae deletion strains, locus YKL068W, hits give low values 0.989 | S. cerevisiae deletion strains, locus YKL085W, strain MDH1 (second series), hits give low values 0.986 | S. cerevisiae deletion strains, locus YKL085W, strain MDH1, hits give low values 0.986 | S. cerevisiae deletion strains, locus YKL160W, strain elf1, hits give low values 1.02 | S. cerevisiae deletion strains, locus YKL190W, strain CNB1, hits give low values 0.998 | S. cerevisiae deletion strains, locus YKR001C, strain vps1, hits give low values 0.998 | S. cerevisiae deletion strains, locus YKR026C, strain gcn3, hits give low values 1.01 | S. cerevisiae deletion strains, locus YKR091W, strain srl3, hits give low values 1 | S. cerevisiae deletion strains, locus YLL001W, strain dnm1, hits give low values 1.01 | S. cerevisiae deletion strains, locus YLL026W, hits give low values 0.988 | S. cerevisiae deletion strains, locus YLL041C, strain sdh2, hits give low values 1 | S. cerevisiae deletion strains, locus YLR027C, strain aat2, hits give low values 0.995 | S. cerevisiae deletion strains, locus YLR039C, strain RIC1, hits give low values 1.05 | S. cerevisiae deletion strains, locus YLR058C, strain SHM2, hits give low values 0.999 | S. cerevisiae deletion strains, locus YLR102C, strain apc9, hits give low values 0.984 | S. cerevisiae deletion strains, locus YLR113W, strain HOG1, hits give low values 0.977 | S. cerevisiae deletion strains, locus YLR221C, strain rsa3, hits give low values 1.02 | S. cerevisiae deletion strains, locus YLR258W, strain gsy2, hits give low values 1 | S. cerevisiae deletion strains, locus YLR262C, strain YPT6 (second series), hits give low values 1.05 | S. cerevisiae deletion strains, locus YLR262C, strain YPT6, hits give low values 1.1 | S. cerevisiae deletion strains, locus YLR268W, strain sec22, hits give low values 0.979 | S. cerevisiae deletion strains, locus YLR320W, strain mms22, hits give low values 1.05 | S. cerevisiae deletion strains, locus YLR330W, strain CHS5, hits give low values 0.999 | S. cerevisiae deletion strains, locus YLR342W, strain FKS1 (second series), hits give low values 0.956 | S. cerevisiae deletion strains, locus YLR342W, strain FKS1, hits give low values 1.04 | S. cerevisiae deletion strains, locus YLR357W, strain rsc2, hits give low values 0.997 | S. cerevisiae deletion strains, locus YLR370C, strain arc18, hits give low values 1.01 | S. cerevisiae deletion strains, locus YLR371W, strain rom2, hits give low values 0.986 | S. cerevisiae deletion strains, locus YLR384C, strain iki3, hits give low values 1 | S. cerevisiae deletion strains, locus YLR418C, strain cdc73, hits give low values 0.975 | S. cerevisiae deletion strains, locus YML016C, strain PPZ1, hits give low values 1 | S. cerevisiae deletion strains, locus YML032C, strain rad52, hits give low values 0.992 | S. cerevisiae deletion strains, locus YML120C, strain ndi1, hits give low values 1.01 | S. cerevisiae deletion strains, locus YML124C, strain tub3, hits give low values 0.988 | S. cerevisiae deletion strains, locus YMR058W, strain fet3, hits give low values 1.01 | S. cerevisiae deletion strains, locus YMR078C, strain ctf18, hits give low values 1 | S. cerevisiae deletion strains, locus YMR125W, strain sto1, hits give low values 1.02 | S. cerevisiae deletion strains, locus YMR129W, hits give low values 1 | S. cerevisiae deletion strains, locus YMR205C, strain PFK2, hits give low values 1.03 | S. cerevisiae deletion strains, locus YMR223W, strain ubp8, hits give low values 0.994 | S. cerevisiae deletion strains, locus YMR231W, strain pep5, hits give low values 0.998 | S. cerevisiae deletion strains, locus YMR307W, strain GAS1, hits give low values 0.985 | S. cerevisiae deletion strains, locus YNL067W, strain RPL9B, hits give low values 1.02 | S. cerevisiae deletion strains, locus YNL071W, strain lat1, hits give low values 1.01 | S. cerevisiae deletion strains, locus YNL209W, strain ssb2, hits give low values 1.02 | S. cerevisiae deletion strains, locus YNL233W, strain BNI4, hits give low values 1.01 | S. cerevisiae deletion strains, locus YNL248C, strain rpa49, hits give low values 1.01 | S. cerevisiae deletion strains, locus YNL250W, strain rad50, hits give low values 0.982 | S. cerevisiae deletion strains, locus YNL271C, strain bni1, hits give low values 0.986 | S. cerevisiae deletion strains, locus YNL298W, strain CLA4, hits give low values 0.981 | S. cerevisiae deletion strains, locus YNL307C, strain MCK1, hits give low values 0.987 | S. cerevisiae deletion strains, locus YNL322C, strain KRE1 (second series), hits give low values 1.01 | S. cerevisiae deletion strains, locus YNL322C, strain KRE1, hits give low values 0.997 | S. cerevisiae deletion strains, locus YNR049C, strain mso1, hits give low values 0.998 | S. cerevisiae deletion strains, locus YNR052C, strain pop2, hits give low values 0.985 | S. cerevisiae deletion strains, locus YOL012C, strain htz1 1.54 | S. cerevisiae deletion strains, locus YOL147C, strain pex11, hits give low values 0.993 | S. cerevisiae deletion strains, locus YOR001W, strain rrp6, hits give low values 1.02 | S. cerevisiae deletion strains, locus YOR061W, strain CKA2, hits give low values 0.99 | S. cerevisiae deletion strains, locus YOR069W, strain VPS5, hits give low values 0.993 | S. cerevisiae deletion strains, locus YOR070C, strain gyp1, hits give low values 0.994 | S. cerevisiae deletion strains, locus YOR080W, strain dia2, hits give low values 0.998 | S. cerevisiae deletion strains, locus YOR083W, strain WHI5, hits give low values 1.02 | S. cerevisiae deletion strains, locus YOR106W, strain vam3, hits give low values 1.02 | S. cerevisiae deletion strains, locus YOR136W, strain idh2, hits give low values 0.986 | S. cerevisiae deletion strains, locus YOR144C, strain elg1, hits give low values 0.992 | S. cerevisiae deletion strains, locus YOR184W, strain ser1, hits give low values 0.992 | S. cerevisiae deletion strains, locus YOR231W, strain MKK1, hits give low values 0.969 | S. cerevisiae deletion strains, locus YOR265W, strain rbl2, hits give low values 1 | S. cerevisiae deletion strains, locus YOR270C, strain vph1, hits give low values 1.01 | S. cerevisiae deletion strains, locus YOR290C, strain snf2, hits give low values 1.01 | S. cerevisiae deletion strains, locus YOR316C, strain cot1, hits give low values 0.985 | S. cerevisiae deletion strains, locus YPL051W, strain arl3, hits give low values 1.01 | S. cerevisiae deletion strains, locus YPL055C, strain LGE1, hits give low values 0.991 | S. cerevisiae deletion strains, locus YPL078C, strain atp4, hits give low values 1.01 | S. cerevisiae deletion strains, locus YPL106C, strain sse1, hits give low values 1.03 | S. cerevisiae deletion strains, locus YPL240C, strain hsp82, hits give low values 0.998 | S. cerevisiae deletion strains, locus YPL256C, strain CLN2, hits give low values 0.94 | S. cerevisiae deletion strains, locus YPR119W, strain clb2, hits give low values 0.993 | S. cerevisiae deletion strains, locus YPR141C, strain kar3, hits give low values 0.986 | S. cerevisiae deletion strains, locus YPR163C, strain tif3, hits give low values 1.01 | S. cerevisiae deletion strains, locus YPR167C, strain met16, hits give low values 0.971 | S. cerevisiae deletion strains, strain wtn01, hits give low values 0.965 | S. cerevisiae strains, strain wild type, hits give low values 0.995
active: S. cerevisiae deletion strains, locus YNL183C, strain NPR1, hits give low values 1.11 [resistant]
